A short description of test [1]: qHTS assay to test for compound auto fluorescence at 535 nm (green) in HEK293 cells (AID 720680). The conditions noted are these: green autofluorescence 485/535 nm; series mostly up to 91.3 µM. On the technique in general: In qHTS, concentration-response curves come from the screen itself.
Test [2] in a line: qHTS assay to test for compound auto fluorescence at 460 nm (blue) in HEK293 cell free culture (AID 720681). The conditions noted are these: cell-free medium, autofluorescence 405/460 nm (blue); series mostly up to 91.3 µM. The method in brief: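 Compounds were added to cell-free DMEM with 10% FBS and fluorescence read directly. The blue channel used 405 nm excitation and 460 nm emission, with triamterene as the reference fluorophore.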

A short description of test [3]: qHTS assay to test for compound auto fluorescence at 535 nm (green) in HEK293 cell free culture (AID 720682). The conditions noted are these: cell-free medium, green autofluorescence 485/535 nm; series mostly up to 91.3 µM. The method in brief: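 DMEM + 10% FBS, cell-free; cpd or DMSO pinned in; Ex485/Em535 read; output as fluorescein-equivalent signal.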
Test [4] in a line: qHTS assay to test for compound auto fluorescence at 590 nm (red) in HEK293 cell free culture (AID 720683). The note with it: cell-free medium autofluorescence, Ex540/Em590 red; series mostly up to 91.3 µM. The procedure, abridged:
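Cell-free wells of DMEM with 10% FBS received compound, and intrinsic fluorescence was read at excitation/emission 540/590 nm. Values expressed as equivalence to Rose Bengal sodium.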

The nature of test [5]: qHTS assay to test for compound auto fluorescence at 590 nm (red) in HepG2 cell free culture (AID 720684). The note with it: cell-free medium autofluorescence, red 540/590 nm; series mostly up to 91.3 µM. The method in brief:
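Compound was pinned into wells holding MEM with 10% FBS and no cells, and red fluorescence was read at Ex/Em 540/590 nm. Signal is expressed as auto fluorescence equivalency relative to Rose Bengal sodium.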

Test [6] in a line: qHTS assay to test for compound auto fluorescence at 460 nm (blue) in HepG2 cell free culture (AID 720685). The note with it: Cell-free culture medium, blue autofluorescence 405/460 nm; series mostly up to 91.3 µM. The method in brief:
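Compound (23 nL) or DMSO pinned into cell-free MEM with 10% FBS; blue fluorescence read at 405/460 nm excitation/emission, expressed as auto-fluorescence equivalency to triamterene.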

Test [7] can be described thus: qHTS assay to test for compound auto fluorescence at 535 nm (green) in HepG2 cell free culture (AID 720686). The conditions noted are these: Cell-free medium, green autofluorescence 485/535 nm; series mostly up to 91.3 µM.
Test [8] is described as follows: qHTS assay to test for compound auto fluorescence at 460 nm (blue) in HepG2 cells (AID 720687). The conditions noted are these: autofluorescence 405/460 nm, 1 h; series mostly up to 91.3 µM. The method in brief:
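HepG2 cells in MEM with 10% FBS, attached overnight at 37 C, were exposed to compound or DMSO for 1 hr at 37 C, 5% CO2. Blue fluorescence was read at 405/460 nm, with triamterene as reference fluorophore.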

Test [9] concerns the target Glucocorticoid receptor (Homo sapiens) (UniProt P04150). Kind of test: qHTS assay to identify small molecule agonists of the glucocorticoid receptor (GR) signaling pathway (AID 720691; active means well fitted activation curve with a large enough effect in the signal ratio in the repeat runs, not every such curve was filed as active; the % refers to the signal ratio). The conditions noted are these: GR-bla HeLa, beta-lactamase reporter ratio, 18 h; series mostly up to 62.4 µM. The procedure, abridged:
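Agonist mode in a HeLa line carrying a GRE-controlled beta-lactamase reporter. Compounds act for 18 h at 37 C before a 2 h room-temperature FRET substrate step and fluorescence reading.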

For test [10] the target is unchanged. The experiment in a line: qHTS assay to identify small molecule antagonists of the glucocorticoid receptor (GR) signaling pathway (AID 720692; active means well fitted inhibition curve with a large enough effect in the signal ratio in the repeat runs, not every such curve was filed as active; the % refers to the signal ratio; further: potency means the concentration at half of the fitted maximal effect). The conditions noted are these: GR-bla HeLa, beta-lactamase FRET ratio, dexamethasone-stimulated, 18 h; series mostly up to 58.5 µM. The method in brief: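 Cells plated, rested 4 h at 37 C/5% CO2; compounds in DMSO pin-transferred; dexamethasone added to 5 nM final; 18 h at 37 C; B/G FRET substrate added, 2 h room temperature; fluorescence measured.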

Results on 16 compounds are retold here after PubChem BioAssay (Tox21).

Records with an inconclusive call do not appear. The source made the active and inactive calls. Unless noted, the call rests on the fitted dose curve; in most records, active means well fitted curve in the direction sought with a large enough effect in the repeat runs; inconclusive means weak or mixed curves; inactive means flat fitted curve, though single readings scatter.

Glucocorticoid receptor (Homo sapiens), sequence (P04150 whole entry, looked up): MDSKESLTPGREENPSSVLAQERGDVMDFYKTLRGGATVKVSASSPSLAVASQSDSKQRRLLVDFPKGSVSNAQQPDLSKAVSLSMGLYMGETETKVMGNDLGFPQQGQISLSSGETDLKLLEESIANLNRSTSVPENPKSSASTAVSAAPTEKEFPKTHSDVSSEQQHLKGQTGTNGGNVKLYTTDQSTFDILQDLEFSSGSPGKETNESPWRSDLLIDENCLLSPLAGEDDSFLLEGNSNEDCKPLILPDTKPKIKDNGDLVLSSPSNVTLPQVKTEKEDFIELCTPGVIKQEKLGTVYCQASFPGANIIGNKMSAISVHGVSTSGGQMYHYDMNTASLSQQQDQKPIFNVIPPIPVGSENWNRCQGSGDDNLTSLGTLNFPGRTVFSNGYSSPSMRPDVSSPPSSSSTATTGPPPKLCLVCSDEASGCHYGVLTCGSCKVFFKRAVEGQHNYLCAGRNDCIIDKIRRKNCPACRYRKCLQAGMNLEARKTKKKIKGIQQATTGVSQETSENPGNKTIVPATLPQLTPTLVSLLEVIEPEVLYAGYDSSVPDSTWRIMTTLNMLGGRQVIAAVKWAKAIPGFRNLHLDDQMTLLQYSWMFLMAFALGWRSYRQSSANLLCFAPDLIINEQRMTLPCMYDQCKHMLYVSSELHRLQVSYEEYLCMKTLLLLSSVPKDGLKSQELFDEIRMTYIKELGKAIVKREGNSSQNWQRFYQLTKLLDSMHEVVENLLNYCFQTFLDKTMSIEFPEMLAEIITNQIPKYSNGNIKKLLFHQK

In the case of `COc1cccc(OC)c1C(=O)O`, the Potency entry in test [1], in test [2], in [3], in [4], in test [5] and in test [6] was “inactive” each time. The Potency result in test [7], in [8], in [9] and in test [10] was “inactive” throughout.
Regarding `C=CCCC(=O)/C=C/C1C(C)=CCCC1(C)C` (configuration not stated), the Potency entry in test [1], in test [2], in [3], in test [4], in [5] and in [6] was “inactive” throughout. The Potency result in [7], in test [8], in test [9] and in test [10] was “inactive” each time.
Consider `O=C(O)c1cc(=O)c2ccccc2o1`, for which the Potency entry in test [1], in test [2], in test [3], in test [4], in [5] and in test [6] was “inactive” throughout. Also, the Potency result in test [7], in [8], in [9] and in test [10] was “inactive” in each case.
Consider `O=[N+]([O-])c1cccc(C(F)(F)F)c1`, for which the Potency result in [1], in test [2], in test [3], in test [4], in test [5] and in test [6] was “inactive” in each case. The Potency entry in test [7], in test [8], in [9] and in test [10] was “inactive” in each case.
Take `C=Cc1ccccc1C=C`: the Potency entry in test [1], in test [2], in test [3], in [4], in test [5] and in test [6] was “inactive” throughout. In addition, the Potency entry in [7], in [8], in test [9] and in test [10] was “inactive” each time.
`CC[N+](CC)(CC)CCOc1ccc(/C=C/c2ccccc2)cc1`: the Potency entry in test [1], in [2], in [3], in [4], in test [5] and in [6] was “inactive” each time. The Potency result in test [7], in test [9] and in test [10] was “inactive” throughout.
As for `CC(C)Cn1cnc2c(N)nc3ccccc3c21`, the Potency entry in test [1], in test [2], in test [3], in [4], in test [5] and in test [6] was “inactive” each time. The Potency result in test [7], in [8], in [9] and in [10] was “inactive” throughout.
Consider `COc1ccc2cc1Oc1ccc(cc1)C[C@H]1c3c(cc4c(c3Oc3cc5c(cc3OC)CCN(C)[C@@H]5C2)OCO4)CCN1C`, for which the Potency entry in test [1], in test [2], in test [3], in test [4], in test [5] and in test [6] was “inactive” each time. Moreover, the Potency entry in test [7], in [9] and in [10] was “inactive” each time.
Consider `C=C(C)C(=O)OCCCCCCCCCC`, for which the Potency result in [1], in test [2], in [3], in [4], in [5] and in [6] was “inactive” each time. Also, the Potency entry in test [7] and in test [9] was “inactive” each time.
On to `CCCNCCC`, for which the Potency result in test [1], in [2], in test [3], in [4], in test [5] and in test [6] was “inactive” in each case. The Potency entry in test [7], in test [8], in test [9] and in test [10] was “inactive” in each case.
Take `CCCCCCCCCCCCCC[N+](C)(C)C`: the Potency result in [1], in [2], in test [3], in test [4], in test [5] and in [6] was “inactive” throughout. Moreover, the Potency entry in [7] and in test [8] was “inactive” each time. For the same compound, in test [10], the Potency is 15.5 µM (active).
For the compound `CC/C=C\CCCCCO`, the Potency entry in test [1], in test [2], in test [3], in test [4], in [5] and in test [6] was “inactive” throughout. Also, the Potency entry in test [7], in test [8], in [9] and in test [10] was “inactive” in each case.
Take `Oc1ccccc1O`: the Potency result in test [1], in [2], in test [3], in [4], in test [5] and in test [6] was “inactive” throughout. The Potency result in test [7] and in test [9] was “inactive” throughout.
On to `COC(=O)c1ccccc1OC`, for which the Potency entry in test [1], in test [2], in test [3], in test [4], in test [5] and in [6] was “inactive” in each case. The Potency entry in test [7] and in [9] was “inactive” in each case.
For the compound `OC[C@@H](O)[C@@H](O)CO`, the Potency result in test [1], in [2], in test [3], in test [4], in test [5] and in [6] was “inactive” throughout. Besides, the Potency entry in test [7] and in test [9] was “inactive” throughout.
On to `Cc1cc(C(C)(C)C)c(O)c(C)c1Cn1c(=O)n(Cc2c(C)cc(C(C)(C)C)c(O)c2C)c(=O)n(Cc2c(C)cc(C(C)(C)C)c(O)c2C)c1=O`, for which the Potency result in test [1], in test [2], in test [3], in test [4], in test [5] and in [6] was “inactive” in each case. The Potency entry in test [7] and in test [9] was “inactive” each time.
